This is a sample that favours compounds with a hit; in the whole collection about 1.4% have one here.
MOR-DOR ag-1 – agonists of human mu-delta opioid receptor heterodimerization | P35372+P41143 | cells, OPRM1-OPRD1 heterodimerization, luminescence | activation, % at 9.3 µM | actives 0.3% (n = 340,000) | AID 504326;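 also: 0% = vehicle-treated cells and 100% = reference agonist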
p-CIP stab down – lowers stability of the mouse p/CIP coactivator protein. Q05BA5. decrease of EGFP signal, % at 10 µM. AID 1984. F442A p/CIP-EGFP cells, EGFP fluorescence, 16 h. actives 0.01% (n = 290,000);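 active = EGFP signal decrease of at least 30% at 10 µM or well 3 SD below plate mean, unless failing retest; inactive = the rest, including hits failing retest or dose response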
HTR5A ag ctr – HTR5A agonism, opioid heterodimer counter-screen; activation, % at 9.3 µM; P47898; actives 0.61% (n = 340,000); HTR5A agonist assay, luminescence, cell-based; AID 504692; in the data active = activation mostly above about 9.5%, no sharp cut-off; inactive = mostly below about 7.6%;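 also: 0% = cells with vehicle only and 100% = reference agonist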
Target sequence (P47898 whole entry, looked up): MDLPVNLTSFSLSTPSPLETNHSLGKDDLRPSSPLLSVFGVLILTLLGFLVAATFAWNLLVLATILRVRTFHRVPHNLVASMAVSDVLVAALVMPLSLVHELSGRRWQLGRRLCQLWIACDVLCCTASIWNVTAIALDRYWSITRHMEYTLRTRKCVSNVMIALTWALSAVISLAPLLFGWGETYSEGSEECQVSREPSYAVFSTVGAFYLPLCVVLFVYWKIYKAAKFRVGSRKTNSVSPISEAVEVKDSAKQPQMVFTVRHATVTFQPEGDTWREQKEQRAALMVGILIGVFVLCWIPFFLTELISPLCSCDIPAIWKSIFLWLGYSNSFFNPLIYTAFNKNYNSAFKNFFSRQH
MOR-DOR inv ag – inverse agonists of human mu-delta opioid receptor heterodimerization; cell-based MOR-DOR heterodimer luminescence, inverse agonism; inhibition, % at 9.3 µM; actives 0.21% (n = 340,000); AID 504357; in the data active = inhibition above about 22%, passing the limit was not always enough;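 also: 0% = cells with DMSO and 100% = wells without cells with DMSO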
beta cell repl – inducers of beta-cell replication in MIN6 cells; MIN6 cells proliferation, ATPlite luminescence, 48 h; cells starved in 0.2% serum; 100% = growth in 10% serum; proliferation, % at 10 µM; actives 0.29% (n = 330,000); AID 2380;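 active = compounds whose signal lies at least 3.5 SD above the mean of all wells on their plate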;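 also: 0% = DMSO-treated cells in low-serum medium and 100% = 10% serum control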
HTR5A inv ag – HTR5A inverse agonism, opioid heterodimer counter-screen; inhibition, % at 9.3 µM; actives 0.083% (n = 340,000); HTR5A cell line, luminescence; in the data active = inhibition mostly above about 23%, no sharp cut-off; inactive = mostly below about 18%;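 also: 0% = cells with DMSO and 100% = no-cell wells with DMSO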
MOR-DOR ag-2 – counter-screen for HTR5A agonists: OPRM1-OPRD1 heterodimerization agonism. shares compounds with HTR5A ag ctr. actives 13% (n = 800). U2OS counter-screen cells, complementation luminescence, 3 h. activation, % at 9.3 µM
HTR5A ag confirm – HTR5A (human) agonism, confirmation | shares compounds with HTR5A ag ctr | HTR5A agonist cell assay, luminescence | activation, % at 9.3 µM | actives 17% (n = 800) | AID 504915; in the data active = activation above about 17%;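 also: 0% = cells with vehicle only and 100% = full reference agonist response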
* hit, by the source's call; . = not tested or not shown. Rule as the data show it, unless noted: active = activation above about 18%; inactive = the rest.

SMILES | MOR-DOR ag-1 | p-CIP stab down | HTR5A ag ctr | MOR-DOR inv ag | beta cell repl | HTR5A inv ag | MOR-DOR ag-2 | HTR5A ag confirm
O=C(COC(=O)c1ccc(Cl)nc1)NCCc1ccc(F)cc1 | -3 | . | -2 | 10 | -1 | 16 | . | .
NC(=O)c1ccc(C2SCC(=O)N2CCc2ccccc2)cc1 (stereo unspecified) | -3 | . | -4 | 11 | 0 | 10 | . | .
CN(CC(=O)Nc1cccc(F)c1)C(=O)C1CCC(C(=O)N(C)CC(=O)Nc2cccc(F)c2)CC1 (stereo unspecified) | -1 | . | 0 | 8 | . | -1 | . | .
CCNC(=O)c1ccc(-n2nc(C(F)(F)F)c3c2CCCC3)cc1 | -1 | 0 | 16* | 4 | 4 | -79 | 1 | 36*
Cc1ccccc1/C=N/Nc1ncnc2nc[nH]c12 | -2 | 3 | 14* | 13 | -1 | 8 | 28* | 3
S=c1[nH]nc(-c2ccc3ccccc3n2)n1-c1cc(Cl)cc(Cl)c1 | 6 | -2 | 6 | -34 | -5 | -16 | . | .
CC(C)(C)OC(=O)N1CCC(C(=O)Nc2ccc3c(c2)CCC3)CC1 | -1 | . | 5 | 4 | -3 | 11 | . | .
CN(C(=O)c1cccc(NC(=O)Cc2ccc(NC(=O)C3CCCN(C(=O)C4CCC4)C3)cc2)c1)C1CCCCC1 (stereo unspecified) | 2 | . | 4 | -11 | . | -13 | . | .
CCCn1c(SCC(=O)N2N=C3/C(=C/c4ccc(OC)cc4)CCCC3C2c2ccc(OC)cc2)n[nH]c1=O (stereo unspecified) | 2 | 3 | 23* | -9 | -6 | -77 | 26* | 7
CCOC(=O)c1sc(N(Cc2ccccc2)C(=O)COC(=O)c2ccccc2O)nc1C | 0 | 0 | 2 | 1 | 0 | -7 | . | .
Cc1ccc(NC(=O)C2C3/C=C\CCCCC32)cc1C (stereo unspecified) | 6 | 0 | 20* | -36 | -2 | -8 | 6 | 11
CC(=O)Nc1ccc2nc(NC(=O)c3cccnc3)sc2c1 | 0 | -1 | 15* | -1 | 2 | -34 | 2 | 51*
Cc1ccc(C(=O)N/C(=C\c2cccs2)C(=O)NCCc2c[nH]c3ccccc23)cc1C | -3 | 2 | 19* | 16 | -4 | -44 | 2 | 38*
CC(C)c1c(C(=O)N/N=C/c2ccc(OCc3ccccc3)cc2)nnn1-c1nonc1N | 2 | -10 | 22* | -13 | -1 | -4 | 41* | -1
Cc1ccccc1-n1nnnc1SCC(=O)c1c(N)n(C2CC2)c(=O)[nH]c1=O | -2 | . | -4 | 13 | 0 | 12 | . | .
CCN(CC)C(=O)c1ccc(S(=O)(=O)N2CCC(c3nc4ccccc4s3)CC2)cc1 | 2 | -9 | 21* | -15 | -4 | -55 | 5 | 4
Cc1[nH]n(-c2ccc([N+](=O)[O-])cc2)c(=O)c1C=NCCc1c[nH]c2ccccc12 | 1 | 1 | 34* | -5 | 2 | -100 | 3 | 10
O=C(CSc1nc2ccccc2c(=O)[nH]1)c1ccc(O)cc1O | 4 | 3 | 16* | -21 | . | -5 | 1 | 2
Cc1cccc2cc(CNCC3CCCO3)c(Cl)nc12 (stereo unspecified) | -1 | -1 | 15* | 5 | -5 | -41 | 0 | -1
COc1ccc(NC(=O)CSc2nc3ccccc3c(=O)[nH]2)cc1S(N)(=O)=O | -3 | . | 21* | 13 | -1 | -50 | 0 | 6
C=CCOc1ccc(-c2nc3c(c(=O)[nH]c(=O)n3Cc3ccccc3)n2CCCOC)cc1 | 5 | 8 | 5 | -25 | -2 | -14 | . | .
Cc1nc2ccc(NC(=O)c3cccs3)cc2c(=O)n1Cc1ccc(Cl)cc1 | 2 | -2 | 15* | -9 | -2 | -39 | -2 | -3
COc1ccc(N2CCN(C(=O)c3ccc(CNS(=O)(=O)c4ccc(C)cc4)cc3)CC2)cc1 | 0 | -9 | 1 | -1 | 2 | 1 | . | .
Cc1cc(C)nc(NC(=NCCc2c[nH]c3ccccc23)NC(=O)Nc2ccccc2)n1 | 4 | -3 | 4 | -20 | -4 | -18 | . | .
CCOc1ccc(NC(=O)COC(=O)c2cc(C)oc2C)cc1 | 1 | . | -2 | -2 | -2 | 5 | . | .
O=C(CCNc1ccc(F)cc1)c1cc2ccccc2o1 | 8 | 15 | -3 | -35 | -7 | 7 | . | .
